Sampled rows, rich in hits. Any-hit rate of the full collection: about 1.1%.
SARS PLpro yeast-1: blocks SARS-CoV papain-like protease in a yeast assay; S. cerevisiae expressing SARS-CoV PLpro, growth rescue; Potency, µM (highest dose often 32.9 µM), actives largely listed as activators; 0.19% of 330,000 active; AID 485353; calls by dose curve; also: nearly all actives have a fitted effect of over 55% in size
AmpC inh detg: AmpC beta-lactamase inhibition with detergent present; AmpC hydrolysis of nitrocefin, absorbance 480 nm, 0.01% Triton; 0.041% of 370,000 active; Potency, µM (doses to about 114 µM), usual class: inhibitors; P00811; AID 485294; also: nearly all actives have a fitted effect of over 25% in size
Target sequence (P00811 whole entry, looked up): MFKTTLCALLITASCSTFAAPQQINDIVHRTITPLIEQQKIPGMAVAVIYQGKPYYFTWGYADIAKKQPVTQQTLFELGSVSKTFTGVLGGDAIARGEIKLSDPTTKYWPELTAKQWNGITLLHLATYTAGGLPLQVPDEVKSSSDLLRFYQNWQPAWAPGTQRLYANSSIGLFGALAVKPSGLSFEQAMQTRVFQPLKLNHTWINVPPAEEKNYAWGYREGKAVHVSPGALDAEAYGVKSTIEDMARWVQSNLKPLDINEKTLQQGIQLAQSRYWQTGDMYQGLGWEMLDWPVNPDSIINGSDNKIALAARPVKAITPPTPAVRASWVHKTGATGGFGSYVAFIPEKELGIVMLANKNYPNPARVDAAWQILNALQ
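AmpC (5.3 nM in the dispensed reagent) in 20 mM phosphate pH 7.0 with 0.01% (detergent screen) or 0.0001% Triton X-100 was preincubated with compounds for 15 min at room temperature. Nitrocefin was then added from an 800 uM solution, and hydrolysis was followed at 480 nm.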
FBPA Giardia inh: inhibitors of Giardia lamblia fructose-1,6-bisphosphate aldolase. 0.71% of 290,000 active. purified Giardia FBPA. AID 2451. Potency, µM (top dose mostly 59.6 µM), actives largely listed as inhibitors; also: nearly all actives have a fitted effect of over 55% in size
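Giardia FBPA (40 nM reagent) was preincubated 10 min at RT with compound (up to 57.5 uM final), then substrate plus GAPDH/TPI/NAD/arsenate coupling system with diaphorase/resazurin was added; resorufin fluorescence (525/598 nm) was read after 20 min.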
AmpC inh no detg: blocks E. coli AmpC beta-lactamase in detergent-free assay; P00811; 0.52% of 330,000 active; Potency, µM (highest dose often 57.1 µM), hits mostly inhibitors; AID 485341; AmpC nitrocefin hydrolysis, absorbance 480 nm, 0.0001% Triton; also: nearly all actives have a fitted effect of over 20% in size
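20 mM phosphate pH 7.0 + 0.01% (detergent screen) or 0.0001% Triton X-100; 5.3 nM AmpC reagent; cpd preinc 15 min RT; nitrocefin (800 uM stock) to start; A480 q20 s × 4 min; Activity was normalised to no-enzyme and no-compound control wells.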
SARS PLpro yeast-2: Validates SARS-CoV PLpro inhibitor hits in yeast. calls only. shares compounds with SARS PLpro yeast-1. AID 652038. yeast expressing SARS-CoV PLpro, growth phenotype rescue. 19% of 1,000 active; call rule not given here
Numbers stand for hits; - = inactive; ? = inconclusive; . = not tested or not shown; + = active, no number; [ ] = dose if it differs, or a comment. Unless noted, calls follow the shape of the dose curve; as a rule, active = well fitted curve in the direction sought with a large enough effect; inconclusive = small, poorly fitted or top-dose-only effect, or another doubt; inactive = no such curve, though single readings can be large; an effect the other way counts as inactive or inconclusive.

SMILES | SARS PLpro yeast-1 | AmpC inh detg | FBPA Giardia inh | AmpC inh no detg | SARS PLpro yeast-2
COc1cccc(NC(=S)NN2C(C)CCCC2C)c1 (configuration not stated) | ? | - | - | - | +
COc1ccc(NC(=O)CN2CCOCC2)cc1S(=O)(=O)N1CCCCC1 | ? | - | . | - | -
COc1ccccc1NC(=S)NNC(=O)c1nn(C)c(C)c1Br | 15.8µM | - | ? | - | -
Cc1ccc(S(=O)(=O)c2nnn3c2nc(NCc2ccc4c(c2)OCO4)c2sccc23)cc1C | . | - | . | . | .
CN(C(=O)COC(=O)Cc1ccc(Cl)cc1)C1CCCCC1 | ? | . | . | - | -
O=C(O)c1cc(C2CC2)nn1-c1ccccc1 | ? | - | - | - | -
Cc1ccc2[nH]c3c(=O)n(CC(=O)N4CCCC(C)C4)ncc3c2c1 (configuration not stated) | . | - | . | . | .
Cc1ccc(-n2c(C)cc(/C=N/NC(N)=S)c2C)cc1 | 11µM | - | - | - | +
Cc1ccc([N+](=O)[O-])cc1S(=O)(=O)Nc1cccc(-c2ccc(N3CCCC3)nn2)c1 | 11.2µM | - | . | - | -
CC[C@H](C)[C@H](NC(=O)[C@H](Cc1ccccc1)NC(=O)[C@H](CCC(=O)O)NC(=O)[C@H](CCCCN)NC(=O)[C@H](C)NC(=O)[C@H](C)NC(=O)[C@H](CCC(N)=O)NC(=O)CNC(=O)[C@H](CCC(=O)O)NC(=O)[C@H](CC(C)C)NC(=O)[C@H](Cc1ccc(O)cc1)NC(=O)[C@H](CO)NC(=O)[C@H](CO)NC(=O)[C@@H](NC(=O)[C@H](CC(=O)O)NC(=O)[C@H](CO)NC(=O)[C@@H](NC(=O)[C@H](Cc1ccccc1)NC(=O)[C@@H](NC(=O)CNC(=O)[C@H](CCC(=O)O)NC(=O)[C@H](C)NC(=O)[C@@H](N)Cc1cnc[nH]1)[C@@H](C)O)[C@@H](C)O)C(C)C)C(=O)N[C@@H](C)C(=O)N[C@@H](Cc1c[nH]c2ccccc12)C(=O)N[C@@H](CC(C)C)C(=O)N[C@H](C(=O)N[C@@H](CCCCN)C(N)=O)C(C)C | . | . | - | . | .
COc1ccc2c(c1OC)C(=O)N(c1cccc(C)c1)C2=O | - | - | - | - | .
O=C(Nc1nc(-c2ccccn2)cs1)C1COc2ccccc2O1 (configuration not stated) | ? | - | ? | - | +
COc1cc(NC(=O)Cn2c(C)cc3ccccc3c2=O)cc(OC)c1OC | 12.6µM | - | - | - | -
CCOc1ccc(C2C(=O)N(C3CCCCCC3)CC(=O)N2Cc2ccc(F)cc2)cc1OC (configuration not stated) | . | - | . | . | .
O=[N+]([O-])c1ccc(/C=N/N2CCN(c3ccncc3S(=O)(=O)N3CCCCC3)CC2)cc1 | 3.2µM | ? | - | - | -
CC(C)C[C@H](NC(=O)[C@H](Cc1ccccc1)NC(=O)[C@H](Cc1ccccc1)NC(=O)[C@@H](N)CO)C(=O)N[C@@H](CCCN=C(N)N)C(=O)N[C@@H](CC(N)=O)C(=O)O | . | . | - | . | .
O=C(CCCN1C(=O)/C(=C\c2cccs2)SC1=S)Nc1cccc(C(=O)O)c1 | - | - | - | - | .
CCCCC[C@H](O)/C=C/C=C\C=C\[C@@H](O)C/C=C\CCCC(=O)O | . | . | - | . | .
CCCN1C(=O)SC(CC(=O)Nc2ccccc2C)C1=O (configuration not stated) | ? | - | - | - | -
CCc1cc2c(cc3c(=O)n(CC(=O)NCc4cc(Br)ccc4OC)ncn32)s1 | . | - | . | . | .
Cc1ccc(/C=C/C(=O)c2ccccc(=O)c2O)cc1C | ? | ? | ? | - | ?
Cc1ccc(C2N3CCCN23)cc1 (configuration not stated) | - | - | - | - | .
O=C1CCC(=O)N1CC(=O)N1CCCc2ccccc21 | - | ? | - | - | .
Cc1ccc(CC(=O)O/N=C(\N)c2cccc([N+](=O)[O-])c2)cc1 | . | ? | - | - | -
O=C(Nc1ccc2ncccc2c1)c1ccccc1 | - | - | - | - | .
SMILES | SARS PLpro yeast-1 | AmpC inh detg | FBPA Giardia inh | AmpC inh no detg | SARS PLpro yeast-2
CC1CCCCC1NC(=O)C(Cc1ccccc1)NS(=O)(=O)c1cccs1 (configuration not stated) | ? | - | - | - | -
CCOc1ccc(C(=O)c2cn(CC(=O)Nc3ccc4c(c3)OCCO4)c3ccc(F)cc3c2=O)cc1 | . | - | . | . | .
Cc1[nH][nH]c(=O)c1C(c1ccc(Br)cc1)c1c(C)[nH][nH]c1=O | - | - | - | - | .
Cc1cccc(C)c1NC(=S)NN1CCN(C)CC1 | ? | - | - | - | +
O=C(NCc1ccc(CNC(=O)c2ccco2)cc1)c1ccco1 | ? | - | . | - | -
COC(=O)c1cc(NC(=O)c2ccc3c(c2)N(Cc2cccc(Cl)c2)C(=O)c2ccccc2S3=O)cc(C(=O)OC)c1 (configuration not stated) | . | - | . | . | .
CCOc1ccc(NC(=O)CCCOc2cc(=O)n(C)c3ccccc23)cc1 | ? | - | - | - | +
CCc1nnc(NC(=O)CSc2nccn2-c2cccc(C)c2)s1 | 12.6µM | - | - | - | -
CCCCNC(=S)NC(=O)c1ccccc1Br | 11µM | - | - | - | +
O=C(Nc1cc(C(F)(F)F)ccc1Cl)c1cc(S(=O)(=O)NCc2ccccc2)ccc1F | . | - | . | . | .
CN(C)c1cccc(C(=O)N/N=C/c2ccsc2)c1 | 20µM | - | - | - | -
Cc1ccc(S(=O)(=O)N2CCc3nc(COc4ccccc4)c4c(c3C2)CO[C@@H](C)C4)cc1 | . | . | -[12.9 µM] | . | .
COc1cccc(C(CNC(=O)C2CCN(C(=O)Nc3ccccc3)CC2)N(C)C)c1 (configuration not stated) | ? | - | . | - | -
CCOc1ccccc1N(CC(=O)Nc1ccc(OC)c(Cl)c1)S(=O)(=O)c1ccccc1 | . | - | . | . | .
NNc1nc2c(-c3ccc(F)cc3)nnn2c2ccccc12 | - | ? | ? | - | .
COc1nc(Nc2ccc(C(C)C)cc2)nc(OC)n1 | ? | ? | - | - | -
CCOc1ccc(Nc2oc(-c3cccc(Cl)c3)nc2C#N)cc1 | ? | - | - | - | ?
O=C(CSc1nnc(Cn2c(=O)sc3ccccc32)n1-c1ccccc1)N1CCCC1 | ? | ? | - | - | -
O=C(N/N=C/c1c(O)n(-c2ccc(Cl)cn2)c(=O)c2ccccc12)c1ccncc1 | 12.6µM | - | - | - | -
C=C1C=CS(=O)(=O)N(C(CC(C)C)C(=O)OC)C1 (configuration not stated) | . | . | - | . | .
COc1ccccc1CNC(=O)c1cn(C)c2ccc(S(=O)(=O)N(C)C3CCCCC3)cc2c1=O | . | - | . | . | .
C/C=C/c1ccc(OCCCNC2CCCC2)c(OC)c1 | - | - | - | - | .
